Beta apoptosis – inhibitors of cytokine-induced beta cell apoptosis, primary screen, luminescence; INS-1E cytokine-induced death, ATP luminescence, 48 h; percent of positive-control rescue, neutral wells zero; protection from apoptosis, % (concentration not given with the values); 0.8% of 300,000 active;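 active means Every replicate reaches about 75%, or at least half do and their mean reaches it too, limit read from the data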;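 further: higher means more ATP so stronger rescue from cytokine killing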
Bfl-1 A1 inh – caspase 3/7 activation in MEF A1-2A-BIM cells, primary screen, A1 inhibitor project, cell-based, luminescence, HTS | caspase activation, % (test concentration not listed) | 0.066% of 330,000 active | Caspase-Glo 3/7 luminescence, 3 h; percent of clofoctol response, vehicle zero;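 active means over half of replicate activation scores above 10%, or exactly half above 10 with the replicate mean above 10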
CSC inhib – cancer stem cell viability inhibitors, primary screen, luminescence; cancer stem cell-like cells viability; inhibition, % at 7.5 µM; 1.1% of 300,000 active; in the data active means inhibition above about 75%; tested in HMLE shEcad cells
aSyn UTR inh – MLPCN primary screen, SNCA 5' untranslated region; alpha-synuclein 5'UTR reporter, inhibitor activity; inhibition, % (tested at 7.5 µM); 0.82% of 300,000 active; AID 1813, 2009; in the data active means inhibition above about 60%;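 further: H4 neuroglioblastoma cells stably carrying SNCA 5'UTR luciferase fusion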
Mdm2-MdmX inh – inhibitors of human Mdm2-MdmX association, primary screen, cell-based, luminescence, split luciferase, SaOS-2, uHTS | Protein Mdm4 (Homo sapiens) + E3 ubiquitin-protein ligase Mdm2 (Homo sapiens), … | 3% of 330,000 active | inhibition, % at 8 µM | SaOS-2 split-luciferase Mdm2/MdmX complementation | AID 485346, 2010;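 active means inhibition of at least 50% at 8 µM in the primary screen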
Target sequence (O15151 whole entry, looked up): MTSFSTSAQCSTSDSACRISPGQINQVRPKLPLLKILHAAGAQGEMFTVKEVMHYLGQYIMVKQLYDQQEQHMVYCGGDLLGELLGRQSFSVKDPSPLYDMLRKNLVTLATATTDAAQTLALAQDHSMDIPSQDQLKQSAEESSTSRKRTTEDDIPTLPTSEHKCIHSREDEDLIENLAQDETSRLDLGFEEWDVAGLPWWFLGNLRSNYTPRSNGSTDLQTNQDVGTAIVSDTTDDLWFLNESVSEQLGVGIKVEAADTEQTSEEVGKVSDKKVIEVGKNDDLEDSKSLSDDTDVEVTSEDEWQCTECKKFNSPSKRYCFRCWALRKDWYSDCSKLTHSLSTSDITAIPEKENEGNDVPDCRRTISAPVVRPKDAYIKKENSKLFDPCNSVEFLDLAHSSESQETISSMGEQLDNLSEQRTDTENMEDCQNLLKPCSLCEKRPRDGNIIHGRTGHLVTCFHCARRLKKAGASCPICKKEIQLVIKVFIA
Target sequence (Q00987 whole entry, looked up): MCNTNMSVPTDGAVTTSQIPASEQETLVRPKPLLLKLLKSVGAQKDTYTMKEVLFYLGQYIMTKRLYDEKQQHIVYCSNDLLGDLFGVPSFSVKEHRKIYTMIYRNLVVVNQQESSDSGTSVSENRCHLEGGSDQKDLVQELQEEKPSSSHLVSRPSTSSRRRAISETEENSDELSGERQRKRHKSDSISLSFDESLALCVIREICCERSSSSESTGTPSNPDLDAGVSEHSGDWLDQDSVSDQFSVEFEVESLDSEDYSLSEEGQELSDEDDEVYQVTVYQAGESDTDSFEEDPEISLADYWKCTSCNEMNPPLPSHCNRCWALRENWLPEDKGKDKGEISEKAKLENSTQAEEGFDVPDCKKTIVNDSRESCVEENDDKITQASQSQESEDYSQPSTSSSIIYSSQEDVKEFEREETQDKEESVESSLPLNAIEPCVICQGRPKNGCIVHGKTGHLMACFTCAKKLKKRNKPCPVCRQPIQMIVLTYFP
Of the large screens only hits and unclear results are named; the others gave an inactive call. This is a sample that favours compounds with a hit; in the whole collection about 4.1% have one here.

c1csc(-c2csc3ncnc(NCCCN4CCOCC4)c23)c1	Beta apoptosis 76
CCN1CCN(c2c(S(=O)(=O)c3ccc(C)c(C)c3)cnc3ccc(F)cc23)CC1	none
CCCCCCCCCCC[C@@H](C[C@@H]1OC(=O)[C@H]1CCCCCC)OC(=O)[C@H](CC(C)C)NC=O	CSC inhib 102
Cc1ccc(C(=O)Nc2ncccc2C)cc1S(=O)(=O)N1CCCCC1	none
Cc1ccnc(NC(=O)c2sc3ccccc3c2Cl)c1	aSyn UTR inh 78.2
CC1=NN(c2nc(-c3ccc(Cl)cc3)cs2)C(=O)C1	CSC inhib 123
O=C(NCc1nnc(SCC(=O)N2CCCCC2)o1)c1c(F)cccc1Cl	none
COc1cccc(-c2cc3nc(-c4ccccc4)cc(N4CCCC(O)C4)n3n2)c1 (stereo not drawn)	CSC inhib 90
CSc1ncc(Cl)c(C(=O)Nc2ccc(S(=O)(=O)Nc3nccc(C)n3)cc2)n1	none
Cc1cc(C)c(-c2csc(NC(=O)C3=COCCO3)n2)cc1C	none
COc1ccc(OCC(=O)Nc2cc3c(cc2C(=O)O)OCCCO3)cc1	none
C=C1CCN(c2ccc(C(=O)NCc3ccc(OC)cc3)cc2[N+](=O)[O-])CC1	none
O=C(c1ccc(C(F)(F)F)cc1)N1CCC(=O)N(C(COCc2ccccc2)Cc2ccccc2)CC1 (stereo not drawn)	none
O=C(CCC(=O)c1ccc(F)cc1)OCc1nnc(-c2ccc([N+](=O)[O-])cc2)o1	none (no result: CSC inhib, aSyn UTR inh)
c1cn2c(NC3CCCCC3)c(-c3ccc(SC4CCCCC4)cc3)nc2cn1	CSC inhib 126
O=C(O)C(CCCCNS(=O)(=O)c1ccc(F)cc1)NS(=O)(=O)c1ccc(F)cc1 (stereo not drawn)	Bfl-1 A1 inh inconclusive
Cc1ccn2cc(-c3ccc(Br)cc3)nc2c1	aSyn UTR inh 63
Cc1ccc(C(=O)NCCc2nnc3c(C(F)(F)F)cc(Cl)cn23)o1	none
CC(C)(C)c1ccc(Oc2ccc(NC(=O)c3ccccc3C(=O)O)cn2)cc1	aSyn UTR inh 86
Cc1nc2ccc(NS(=O)(=O)c3ccc4c(c3)OCCO4)cc2s1	Beta apoptosis 123.0
CCOc1ccc(-c2c[n+]3c(n2-c2ccccc2)CCCCC3)cc1	Beta apoptosis 97.8
COc1ccc(OC)c(N=c2oc3c(OC)cccc3cc2C(=O)NCc2ccco2)c1	none (no result: Bfl-1 A1 inh, CSC inhib)
O=C(CN1c2ccccc2Sc2ccccc21)NNC(=O)Nc1ccc(Cl)c(Cl)c1	CSC inhib 101.4 (no result: Beta apoptosis)
COc1ccccc1NC(=O)CN(c1ccccc1)S(=O)(=O)c1ccccc1	none
O=C(Nc1ccc(Nc2ccccc2)cc1)Nc1ccccc1Cl	CSC inhib 100.4
COc1ccc(/C=N/N=C/c2ccc(OC)c(OC)c2)cc1OC	none
CC1S/C(=N/N=C/c2cccc([N+](=O)[O-])c2)NC1=O (stereo not drawn)	CSC inhib 88.0
Cc1ccc(C(=O)N[C@@H](C)CN2C3=NC[C@H](C(C)C)N3C[C@H]2Cc2ccc(O)cc2)cc1Br	none
C/C(=N\N=C(N)N)c1cc(Cl)ccc1Cl	aSyn UTR inh 65
Brc1ccc(-c2cn3nc4c(nc3n2)CCCC4)cc1	aSyn UTR inh 93.1
N#Cc1c(-c2ccccc2)nc(SCc2ccc(Cl)cc2)[nH]c1=O	CSC inhib 104
Cc1cc(/C=C2/SC(=S)N(c3cccc(Cl)c3)C2=O)c(C)n1-c1cccnc1	Beta apoptosis 125 (no result: CSC inhib)
CS(=O)(=O)Nc1ccccc1C(=O)Nc1cccc(Cl)c1	CSC inhib 75.6
CCCCNc1c(-c2ccc(SC(C)CC)cc2)nc2ccccn12 (stereo not drawn)	CSC inhib 92
O=C(NC(=S)NCCc1ccccc1)C1CCCCC1	CSC inhib 101.7
O=C(CCNC(=O)C1CCN(S(=O)(=O)c2ccc(F)cc2)CC1)NC1CC1	none
CN1/C(=C\C(=O)COc2ccc3c(c2)OCO3)C(C)(C)c2ccccc21	CSC inhib 112
Cc1ccc(C(=O)Nc2ncc(Cc3ccc(F)cc3)s2)o1	CSC inhib 120
Cc1ccc(-n2nnnc2SCC(=O)c2cc(C)n(-c3cc(C)on3)c2C)c(C)c1	CSC inhib 140.4
COc1ccc(NC(=O)Cn2nnc(C(=O)NCc3ccc4c(c3)OCO4)c2N)c(OC)c1	none (no result: Beta apoptosis)
CC(C)(c1cc(Br)c(O)c(Br)c1)c1cc(Br)c(O)c(Br)c1	CSC inhib 103 (no result: aSyn UTR inh)
CCOC(=O)N1CCN(C(=O)CSCC(=O)Nc2nc(-c3ccc(-c4ccccc4)cc3)cs2)CC1	Beta apoptosis 89
CCOC(=O)c1[nH]c(C)c(C(=O)Nc2ccc(C)c(Cl)c2)c1C	none
CCc1cc2ccccc2nc1SCC(=O)Nc1cc(C)on1	none (no result: Beta apoptosis)
COCC(C)n1c(SC(C)C(=O)NC2CCCCC2C)nc2ccccc2c1=O (stereo not drawn)	none (no result: Beta apoptosis)
CC(NC(=O)c1ccc2c(c1)C(=O)N(Cc1cccnc1)C2=O)c1ccccc1 (stereo not drawn)	none
NC(=O)c1ccc(N2CCN(S(=O)(=O)c3cccs3)CC2)c([N+](=O)[O-])c1	Beta apoptosis 82.2, Bfl-1 A1 inh inconclusive (no result: aSyn UTR inh)
O=C(Nc1ccnn1C1CCN(Cc2ccccc2OC(F)F)CC1)c1cccnc1	none
Cn1c(C=O)c(C#CC(C)(C)O)c2ccccc21	none (no result: aSyn UTR inh)
CC(=O)/C=C1\N(C)c2ccc(C)cc2C1(C)C	Beta apoptosis 98.6
COc1cccc(-c2cc(C(=O)NCC3CCCO3)c3cc(Br)cc(C)c3n2)c1 (stereo not drawn)	none
COCCNC(=O)NC1(C(F)(F)F)Oc2ccc(Cl)cc2O1 (stereo not drawn)	CSC inhib 75
O=C(CN1C(=O)S/C(=C\c2ccccn2)C1=O)Nc1ccccc1	none (no result: aSyn UTR inh)
O=C(c1ccc([N+](=O)[O-])cc1)N1CCN(C2=NS(=O)(=O)c3ccccc32)CC1	none
COC(=O)c1sccc1NC(=O)CC1C(=O)NCCN1C(=O)Nc1cc(Cl)ccc1OC (stereo not drawn)	none
CCN(CCS(=O)(=O)c1ccc(Br)cc1)Cc1nc2ccccc2c(=O)[nH]1	none (no result: aSyn UTR inh)
O=C(NCCCSc1ccccc1)c1cc(Br)ccc1O	CSC inhib 80
Cc1ccc(C(=O)COC(=O)c2ccc3c(c2)C(=O)N(c2cccc4ncccc24)C3=O)cc1	Bfl-1 A1 inh 6.4
O=C(Nc1ccc(N2CCN(Cc3ccccc3Cl)CC2)cc1)c1cccnc1	Beta apoptosis 78
CCCCn1c(SCC(=O)N2c3ccccc3CCc3ccccc32)nc2c1c(=O)n(C)c(=O)n2C	aSyn UTR inh 74
Cc1ccc(NC(=O)CSc2n[nH]c(-c3ccccn3)n2)cc1	aSyn UTR inh inconclusive
CCCN1CCC(=NNc2ccc(S(=O)(=O)N(CC)CC)cc2[N+](=O)[O-])CC1	aSyn UTR inh 79
COCC(C)n1c(C)cc(C(=O)COC(=O)c2n[nH]c3ccccc23)c1C (stereo not drawn)	none
Cc1ccc(S(=O)(=O)NCc2ccccn2)cc1C	none (no result: Beta apoptosis)
